Data: PubChem BioAssay AID797 (University of Pittsburgh Molecular Library Screening Center, 2007)
Among all 200,000 compounds or so, about 110 (0.055%) were called active. No stated cut-off is given here; in the data, active means inhibition above about 50%; inactive means the rest. For the sample, actives were picked, then their nearest neighbours and some compounds at random.

Target: Serine/threonine-protein kinase D1 (Homo sapiens) (UniProt Q15139)
Experiment: protein kinase D1 activity blockers – biochemical, fluorescence polarization (AID 797)
Settings: PKD1 kinase fluorescence polarization assay; active compounds read high; concentration not given here

Serine/threonine-protein kinase D1 (Homo sapiens), sequence (Q15139 whole entry, looked up): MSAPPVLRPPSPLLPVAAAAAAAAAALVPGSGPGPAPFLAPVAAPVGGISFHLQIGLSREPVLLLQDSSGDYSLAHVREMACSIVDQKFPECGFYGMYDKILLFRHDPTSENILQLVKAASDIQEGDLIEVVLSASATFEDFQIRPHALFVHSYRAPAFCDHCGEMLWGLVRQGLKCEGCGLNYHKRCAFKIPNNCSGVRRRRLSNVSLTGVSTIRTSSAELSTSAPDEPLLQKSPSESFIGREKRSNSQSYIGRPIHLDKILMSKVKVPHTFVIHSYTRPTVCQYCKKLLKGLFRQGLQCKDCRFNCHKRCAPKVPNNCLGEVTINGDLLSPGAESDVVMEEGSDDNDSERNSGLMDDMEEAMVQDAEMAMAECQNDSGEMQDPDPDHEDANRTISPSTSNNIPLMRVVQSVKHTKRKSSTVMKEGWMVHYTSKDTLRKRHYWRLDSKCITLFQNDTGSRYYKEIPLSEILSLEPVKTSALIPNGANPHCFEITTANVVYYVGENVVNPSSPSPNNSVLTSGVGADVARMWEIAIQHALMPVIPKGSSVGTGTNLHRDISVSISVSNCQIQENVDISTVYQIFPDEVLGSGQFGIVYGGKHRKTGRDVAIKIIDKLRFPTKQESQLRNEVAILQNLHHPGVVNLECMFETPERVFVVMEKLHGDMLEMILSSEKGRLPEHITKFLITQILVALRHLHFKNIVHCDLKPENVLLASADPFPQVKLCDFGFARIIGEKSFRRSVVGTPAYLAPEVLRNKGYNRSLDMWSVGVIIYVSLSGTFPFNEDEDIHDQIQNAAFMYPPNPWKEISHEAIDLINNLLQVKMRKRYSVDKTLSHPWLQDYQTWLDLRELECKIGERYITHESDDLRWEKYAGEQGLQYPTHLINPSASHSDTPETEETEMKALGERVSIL

inhibition, inactive:
COC(=O)C1=C(C)N(c2ccc(C)cc2)/C(=C/c2ccc(O)cc2)C1=O 1.38%
CCCCCCNCCn1cnc2c(N)ncnc21 6.16%
COc1cccc2cc(/C(C)=N/NC(=O)c3ccco3)oc12 5.6%
O=C(NCCCN1CCOCC1)c1ccc(N2CCCC2)c([N+](=O)[O-])c1 -1.03%
Cc1ccc(NC(=S)N(CCCN2CCC(C)CC2)Cc2ccco2)cc1 2.06%
CCN(CC)CCOCCOc1ccc(Cl)c2ccccc12 -3.28%
CCOc1ccc(-c2c(C)n([O-])c3c([n+]2=O)CCCC3)cc1 -3.86%
COc1ccc(S(=O)(=O)Nc2cccnc2)c(Cl)c1Cl -2.39%
CCn1c2ccccc2c2cc(NC(=O)COC(=O)c3ccccc3Br)ccc21 -14.8%
C=CCn1cc(-c2cccc(C(F)(F)F)c2)cc(C#N)c1=O 7.22%
CN(C)CCCNC(=O)/C=C/c1ccc(OCc2c(F)cccc2Cl)cc1 -5.92%
Cc1ccc(NC(=O)CN2CCC(C(N)=O)CC2)cc1[N+](=O)[O-] 5.71%
Brc1c(CSc2nncc3ccccc23)nc2ccccn12 7.29%
N#Cc1cccc(Nc2c3c(nc4ccccc24)CCCC3)c1 1.12%
Cc1ccc2cc(CCNC(=O)c3c(-c4ccccc4Cl)noc3C)c(=O)[nH]c2c1 0.32%
C#CCOCCOCCOCCNc1nc(N2CCN(C(=O)[C@H](CCCCN)n3cc([C@@H](N)C(C)CC)nn3)CC2)nc(N2CCN(C(=O)[C@H](Cc3ccc(O)cc3)n3cc([C@@H](N)C(C)CC)nn3)CC2)n1 (stereo not given in full) -0.05%
CCS(=O)(=O)c1ccc2c(c1)N(S(=O)(=O)c1ccccc1)CC(C(=O)O)O2 (stereo not given) 2.03%
O=C(Cc1c[nH]c2ccccc12)N/N=C/c1cccc(F)c1 12.4%
CCNC(=O)CC1C(=O)N(c2ccc(F)cc2)C(=O)N1Cc1cccs1 (stereo not given) 4.62%
Cc1cccc(/C(N)=N/OC(=O)c2ccccc2Cl)c1 -1.38%
CN1C(=O)/C(=C\c2ccc(-c3ccccc3)o2)SC1=S -6.62%
NC(=O)c1ncc(C(F)(F)F)cc1Oc1ccc(F)cc1 -8.91%
S=C1NC(c2ccccc2)=NCN1c1ccc(Br)cc1 0.72%
Cc1ccc2c(c1)N(CC(=O)N(Cc1ccccn1)Cc1ccco1)C(=O)C(C(C)C)O2 (stereo not given) -5.96%
COc1ccc(NC(=O)CC2C(=O)OCC3CCCCN32)cc1Cl (stereo not given) -6.39%
CC1(C)CC(=O)C(N=Nc2ccc(S(=O)(=O)N3CCCCCC3)cc2)=C(O)C1 4.42%
COc1ccccc1/C=N\Nc1cc(C)nc(-n2nc(C)cc2C)n1 2.16%
Cn1c(=O)c2cc(S(=O)(=O)NCCC(=O)Nc3ccc(F)cc3F)ccc2n(C)c1=O -2.88%
O=C1CN(C(=O)COC(=O)c2cnc(Cl)c(Cl)c2)c2ccccc2N1 1.7%
O=C(Nc1nnc(Cc2ccc(Cl)cc2)s1)c1cccnc1 -1.74%
OCCCC1CCCCN1Cc1nc(Cc2ccccc2Cl)no1 (stereo not given) 0.81%
CN1CCN(c2ccc(S(=O)(=O)N3CCCCC3)cc2NC(=O)Cc2ccccc2F)CC1 -6.13%
COc1ccc(CCNC(=O)COC(=O)C2CCCCC2)cc1 1.52%
Cc1cc(N/N=C/c2ccccc2F)c2ccccc2n1 4.69%
N#Cc1ccc(-c2nc3cc(C#N)c(C#N)cc3nc2-c2ccccc2)cc1C#N 9.6%
O=C(c1ccccc1)c1ccc(OCC(O)CN2CCCC2)cc1 (stereo not given) 13.5%
Cc1ccc(S(=O)(=O)Cc2cc(-c3ccc(Cl)cc3)no2)cc1 -1.03%
CCN1/C(=C\c2ccc3ccccc3[n+]2CC)Sc2cc(C)ccc21 -5.46%
Cc1cc(/C=C(/C#N)C(=O)Nc2ccc(Cl)cc2)c(C)n1-c1cccnc1 1.34%
CC(=O)Nc1ccc(NC(=S)NC(=O)/C=C/c2ccccc2)cc1 -7.92%
COc1cccc(CNC(=O)CCN2C(=S)NC(C)(C)CC2C)c1 (stereo not given) 16.6%
CCOC(=O)c1cnc(SCC(=O)Nc2ccccc2C(=O)OC)nc1N -2.4%
O=Cc1ccc(Oc2cccc(C(F)(F)F)c2)nc1 7.02%
O=C(CN1CCN(c2ccc(O)cc2)CC1)Nc1cc(S(=O)(=O)N2CCOCC2)ccc1Cl 1.7%
O=C(OC1CCOC1=O)c1cccc(S(=O)(=O)Nc2ccc(F)cc2)c1 (stereo not given) 1.98%
O=C(O)c1cccc(N2C(=O)Nc3ccccc3N2O)c1 7.76%
O=C(CSc1ccc(-c2cccs2)nn1)Nc1ccccc1F 2.17%
CCc1ccc(-c2cc(C(=O)NN3CCN(C)CC3)c3ccccc3n2)cc1 6.48%
S=C(NN=C1CCN(Cc2ccccc2)CC1)NC1CCCCC1 1.24%
CCCCCC1CCC(c2nnc(SCC(C)=O)o2)CC1 (stereo not given) -8%
Cc1onc(C(=O)NN)c1C(=O)N1CCN(C(c2ccccc2)c2ccccc2)CC1 6.23%
Cc1ccc(C(=O)CNc2ccc(F)cc2)cc1 -19.1%
CN(CCc1cnn(C)c1)Cc1cn(C)nc1-c1ccccc1F 0.1%
O=C(Cc1cccs1)Nc1cccc(-c2nc3ccccc3[nH]2)c1 -1.91%
COc1cc2c(cc1OC)C(Nc1ccc(S(N)(=O)=O)cc1)=NC(C)(C)C2 -5.13%
Cc1ccccc1NS(=O)(=O)CCCCC(Cl)(Cl)Cl -2.05%
Cc1nnsc1C(=O)Nc1cccc(Cl)c1C -5.78%
O=C(COc1ccc(-c2ccccc2)cc1)NN=C1CCCC1 -5.5%
CCC1CO/C(=C(\C(=C(Cl)Cl)N2CCOCC2)[N+](=O)[O-])N1 (stereo not given) -0.65%
CCc1c(C)nc2c(OC)cccc2c1Cl -2.35%
